Bioassay records: PubChem BioAssay, National Center for Advancing Translational Sciences (NCATS)
The list is not random: actives were taken first. Their share in the collection is about 0.27%.
TRPV1 PAM = potentiators of human vanilloid receptor 1 (TRPV1) | potentiation, % at 8.33 µM | hit rate 0.02% among 320,000 | TRPV1-expressing cells, Fluo-8 calcium influx, capsaicin EC20 potentiation | Q8NER1 | AID 540277; in the data active = potentiation above about 80%; inconclusive = between about 30% and that limit; note: 0% is about no effect
Target sequence (Q8NER1 whole entry, looked up): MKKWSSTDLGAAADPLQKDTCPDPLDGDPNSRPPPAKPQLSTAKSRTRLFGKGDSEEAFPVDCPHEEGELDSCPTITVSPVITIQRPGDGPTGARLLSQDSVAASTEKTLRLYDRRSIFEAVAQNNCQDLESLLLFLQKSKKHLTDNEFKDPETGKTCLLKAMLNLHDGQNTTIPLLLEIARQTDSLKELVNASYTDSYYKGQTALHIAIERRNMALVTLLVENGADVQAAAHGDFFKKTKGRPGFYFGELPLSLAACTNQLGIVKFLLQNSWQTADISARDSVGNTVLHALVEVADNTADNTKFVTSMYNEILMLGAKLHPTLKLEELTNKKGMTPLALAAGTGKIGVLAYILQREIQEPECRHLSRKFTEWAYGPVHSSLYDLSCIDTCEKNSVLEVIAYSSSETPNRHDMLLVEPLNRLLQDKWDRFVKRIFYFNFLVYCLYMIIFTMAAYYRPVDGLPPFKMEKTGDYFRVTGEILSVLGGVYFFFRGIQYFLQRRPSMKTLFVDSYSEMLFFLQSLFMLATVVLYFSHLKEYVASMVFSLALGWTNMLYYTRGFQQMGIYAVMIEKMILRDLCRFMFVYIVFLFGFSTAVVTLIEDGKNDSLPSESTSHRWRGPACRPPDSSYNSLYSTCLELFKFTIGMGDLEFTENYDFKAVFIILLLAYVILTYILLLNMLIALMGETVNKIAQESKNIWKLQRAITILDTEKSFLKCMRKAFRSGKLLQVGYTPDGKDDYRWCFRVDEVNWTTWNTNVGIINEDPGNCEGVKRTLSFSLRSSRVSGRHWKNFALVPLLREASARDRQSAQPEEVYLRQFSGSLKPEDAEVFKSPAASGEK
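TRPV1-expressing cells were cultured overnight at 35.5C and loaded with Fluo-8 calcium dye for 40 to 90 min at room temperature. After a 10 s baseline, compound was added and calcium influx was read kinetically for 3 min (ex 480/em 520 nm).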
TRPML1 blocker = blocks the human TRPML1 channel; Q9GZU1; TRPML1-inducible cells, Ca2+ dye fluorescence, FDSS; stronger effect = lower value; inhibition of EC80 agonist-evoked calcium signal; activity change, negative = inhibition, % (concentration not given with the values); hit rate 0.02% among 390,000; AID 624415; in the data active = activity change below about -50%; inconclusive = between about -30% and that limit;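 note: stimulus is agonist 54-4 at its EC80 concentration; % is set by controls: 0 for no effect and ±100 for the full control effect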
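Calcium fluorescence in TRPML1-DL cells induced overnight with Tet: a 110 s read after compound pin addition, then a 110 s antagonist read after challenge with 54-4 at 4 uM final (EC80).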
TRPV1 agonist = human TRPV1 agonism | hit rate 0.19% among 320,000 | TRPV1-expressing cells, Fluo-8 calcium influx, agonist mode | activation, % at 8.33 µM | Q8NER1; in the data active = activation above about 80%; inconclusive = between about 30% and that limit; note: 0% is about no effect
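Fluo-8 calcium influx in TRPV1-expressing cells, kinetic read (ex 480/em 520 nm). Compound added and read 3 min for agonist activity, followed by capsaicin at EC20 final and 2 min further read for enhancement.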
TRPML1 ag = human mucolipin-1 channel agonism; Q9GZU1; hit rate 0.12% among 410,000; activation, % (no concentration beside the values); TRPML1-expressing cells, Ca2+ dye fluorescence, FDSS; in the data active = activation above about 50%; inconclusive = mostly about 30% to 49%; note: 0% is about no effect
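Tet-induced TRPML1-DL cells, 1,500 per well, cultured overnight, were loaded with a no-wash Ca2+ dye for 45–90 min. Calcium fluorescence was recorded on the FDSS for 110 s after compound addition, before the EC80 agonist (4 uM 54-4) was added.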
* hit, by the source's call; ? = inconclusive; . = not tested or not shown.

SMILES | TRPV1 PAM | TRPML1 blocker | TRPV1 agonist | TRPML1 ag
CCOc1ccc(NC(=S)NC(=O)Cc2ccccc2)cc1 | 11 | -8 | 87* | 0
COc1ccc(CNC(=O)COc2cc3c(c4oc(=O)cc(C)c24)CCC(C)(C)O3)cc1OC | 5 | . | 81* | .
CC(C)(C)c1ccc(OCCCC(=O)N2CCOCC2)cc1 | -6 | 7 | 85* | 1
Cc1ccc(Cl)cc1NC(=O)Nc1cn(CC(C)C)c(=O)c2ccccc12 | . | 2 | . | 57*
Cc1noc(C)c1C(=O)Nc1nc(-c2ccc(F)c(F)c2)cs1 | -2 | 20 | 0 | 1
COc1ccc(N2CCN(C(c3ccccc3OC)c3nnnn3C3CCCC3)CC2)cc1 (centres undefined) | -1 | ? | 4 | 79*
CC(=O)N1CCN(C(=O)c2cccc(NS(=O)(=O)c3ccc(Br)cc3)c2)CC1 | -2 | -13 | -4 | 1
O=C(Nc1ccccc1)C1C(c2ccccc2)C1(Cl)Cl (centres undefined) | -31 | 34 | 84* | 1
O=C(C[n+]1ccn(CCCNP2(=O)C=C(c3ccccc3)OC(c3ccccc3)=C2)c1)c1cccs1 | 8 | 25 | 2 | 0
CCOC(=O)c1c(SCCN2CCCC2)n(-c2ccccc2)c(=S)n(-c2ccccc2)c1=O | . | -10 | . | 1
COC(=O)c1c(NC(=O)COC(=O)CC(NC(C)=O)c2ccccc2)sc(C)c1C (centres undefined) | 2 | 15 | 0 | 0
O=C(O)C1(P(=O)(c2ccccc2)c2ccccc2)CCCC1 | -7 | -9 | 1 | 0
Cc1ccc(C(=O)Nc2ccc3cn[nH]c3c2)cc1S(=O)(=O)N1CCOCC1 | 11 | -10 | 92* | -1
CC1CCN(c2ccc(NC(=O)Cc3ccccc3)cc2)CC1 | -8 | -51* | ? | 0
CC(C)c1nc(SCC(=O)NC2CCCC2)c2c(=O)n(C)c(=O)n(C)c2n1 | -13 | -10 | 6 | 0
COc1cccc(/C=C/C(=O)Nc2cccc(C(C)=O)c2)c1OC | -16 | 13 | 90* | 2
COC1=CC(=Cc2c(N)n3nc(CC(=O)N4CCOCC4)sc3nc2=O)C=C(OC)C1=O | ? | -11 | -5 | 6
N#Cc1ccc(NC(=O)CCc2ccc(S(=O)(=O)N3CCOCC3)cc2)cc1 | -8 | 5 | 102* | 0
CNC(=O)c1csc(-c2ccc(C)cc2)n1 | -15 | 5 | 81* | -1
Cc1ccc(S(=O)(=O)Cc2ccc(C(=O)NCCc3ccccc3)o2)cc1 | -27 | 5 | 81* | -1
CN(Cc1ccccc1)C(c1cc2ccccc2o1)c1nnnn1C(C)(C)C (centres undefined) | . | . | . | 0
Cc1ccc(NC(=O)CN2C(=O)NC3(CCc4ccccc43)C2=O)cc1 (centres undefined) | -19 | 19 | 26 | -1
COc1cccc(N2CCN(c3ncnc4c3c(-c3ccccc3)cn4-c3ccc(F)cc3)CC2)c1 | . | 7 | . | 3
O=C(Cc1ccccc1F)Nc1nc(-c2cccs2)cs1 | -2 | -11 | 81* | 1
Cc1ccc(S(=O)(=O)N2CCN(CC(=O)N/N=C/c3ccc(C)o3)CC2)cc1 | -3 | 3 | 3 | -1
SMILES | TRPV1 PAM | TRPML1 blocker | TRPV1 agonist | TRPML1 ag
COC(=O)c1c(C)cccc1C1CN=NC12Cc1ccccc1C2=O (centres undefined) | . | -20 | . | 113*
Cc1cnc(NC(=O)c2cc3c(s2)CCCC3)s1 | -12 | 0 | 89* | 0
O=C(Nc1cccnc1)c1cc2c(ccc3ccccc32)o1 | -19 | 13 | ? | 0
CC1(c2ccccc2)NC(=O)N(CC(=O)N2CCN(S(=O)(=O)c3ccccc3[N+](=O)[O-])CC2)C1=O (centres undefined) | -27 | 21 | 1 | 0
Cc1ccccc1NC(=O)Nc1ccc(C(F)(F)F)cc1 | -3 | -9 | ? | 2
O=C(Nc1cccc(C(=O)N2CCCCC2)c1)c1ccc(Cl)cc1 | 2 | -8 | -3 | 1
O=C(CSc1nnc(NC(=O)c2cccc(F)c2)s1)NC1CC1 | 9 | 26 | 2 | 0
CCC(C)c1ccc(NC(=S)NCc2ccccc2OC)cc1 (centres undefined) | -12 | -1 | 83* | -1
Nc1ccc(-c2c3ccc(=O)cc-3oc3cc(O)ccc23)c(C(=O)O)c1 | 1 | -2 | -5 | 84*
Cc1ccc(C(=O)Nc2ccc(S(=O)(=O)N3CCOCC3)cc2)cc1C | -12 | 24 | 82* | 2
CCC(=O)OCC(=O)Nc1ncc(C(F)(F)F)cc1Cl | ? | 20 | 0 | 1
COc1ccc(Cn2c(=O)oc3ccccc32)cc1OC | . | -5 | . | -1
COc1cc(NC(=O)Nc2cccc(C(C)=O)c2)cc(OC)c1OC | -14 | 10 | 82* | 1
Cc1cc(C)cc(-n2ncc3c2CCCC3NC(=O)c2ccccc2)c1 (centres undefined) | . | 16 | . | 1
CN(CCc1ccccc1)C(c1cc2ccccc2o1)c1nnnn1C(C)(C)C (centres undefined) | . | . | . | 70*
Cc1ccc(/C=C2\SC(N3CCCCC3)=NC2=O)cc1 | -2 | 6 | ? | -2
CCN(CC)c1ccc2cc(-c3nnc(Nc4ccc(C)cc4)s3)c(=O)oc2c1 | -3 | -28 | ? | 67*
CC(C)CCNC(=O)c1c[nH]c2ccc(S(=O)(=O)N3CCOCC3)cc2c1=O | -2 | 11 | 82* | -1
CC(=O)c1cc(-c2ccc(F)cc2)n(CCC(=O)Nc2cccnc2)c1C | -26 | -5 | 81* | -1
Cc1ccc(C(=O)C2=C(O)C(=O)N(c3ncccn3)C2c2ccc(Cl)cc2)o1 (centres undefined) | -17 | -2 | -2 | 0
COc1ccc(-c2cc3c(=O)n(CC(=O)NC4CCN(Cc5ccccc5)CC4)ncn3n2)cc1 | 1 | 18 | -2 | 1
CCOC(=O)[C@@H](C)N(C(=O)OC(C)(C)C)S(=O)(=O)N(Cc1ccccc1)[C@@H](C(=O)OC)C(C)C | . | . | . | 57*
COc1ccc(-c2noc(CCC(=O)N3CCN(c4ccccc4C(F)(F)F)CC3)n2)cc1 | . | -8 | . | 1
Cc1cc(C(F)F)n2ncc(C(=O)N3CCc4ccccc4C3)c2n1 | 1 | 50 | 3 | -1
N#Cc1ccc(N2C(=O)[C@@H]3C(C(=O)C(c4ccccc4)c4ccccc4)=NN[C@@H]3C2=O)cc1 | 10 | -6 | 1 | 1
SMILES | TRPV1 PAM | TRPML1 blocker | TRPV1 agonist | TRPML1 ag
CC1CC(C)CN(C(=O)c2cc(S(=O)(=O)N3CCCCC3)ccc2Cl)C1 (centres undefined) | -13 | -13 | 104* | 2
Cc1ccc(C(=O)Nc2ccc(N3CCN(C)CC3)cc2)cc1 | 1 | -5 | 8 | 1
CC(C)c1ccc(NC(=O)N2CCC(c3nc4ccccc4o3)CC2)cc1 | -16 | -7 | 97* | 2
Cc1ccc(NC(=O)c2ccc(C)cc2)cc1 | 5 | 14 | 81* | 1
O=C(CN1CCOCC1)Nc1nc(-c2ccccc2)cs1 | -13 | 24 | 85* | 1
C=C(C)c1cccc(C(C)(C)NC(=O)Nc2cccnc2)c1 | ? | -9 | 98* | 0
COc1ccc(CNC(=S)Nc2cccc(F)c2)cc1 | -7 | 17 | 88* | 1
